Assay results taken from the supplement of paper PMC3484114.
± gives the standard deviation.

test system: OVCAR-3-derived ovarian cancer stem-like cells (spheroids); test: cell growth relative to untreated control; higher = more growth (less inhibition); settings: 2.29 µM; 96 h
How it was run: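 Percent growth was calculated against untreated wells once blanks were subtracted and Grubbs outliers removed. The cells were OVCAR-3 spheroid-derived stem-like cells, trypsinized and plated at 50,000 cells/mL in stem cell medium on ultra-low attachment 96-well plates for a 24 h preincubation. They were then exposed to compounds at 2.29 uM for 96 h at 37°C, 5% CO2, in 4 replicate wells, and viability was measured by TOX8 resazurin fluorescence (ex 560/em 590 nm) after 4 h.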

SMILES	cell growth
C/C1=C\[C@H](C)C[C@H](C)OC(=O)CC(c2ccc(O)cc2)NC(=O)[C@@H](Cc2c(Br)[nH]c3ccccc23)N(C)C(=O)[C@H](C)NC(=O)[C@@H](C)C1 (some centres not stated)	25 ± 5.7%
C1CCNCC1.S=C(S)N1CCCCC1	36.2 ± 3.5%
COc1ccc(NC2=NCCO2)c2c1CCCC2	98.5 ± 10%
C=C1C(C)C2C(Cc3ccccc3)NC(=O)C23C(OC(C)=O)/C=C/C(C)(O)CC(C)C/C=C/C3C1O (configuration not stated)	90.3 ± 20%
CC[C@@]1(O)C[C@H](OC2CC(N(C)C)C(O)C(C)O2)c2c(O)c3c(c(O)c2[C@H]1OC1CC(N(C)C)C(O)C(C)O1)C(=O)c1cccc(O)c1C3=O (some centres not stated)	58.8 ± 56%
CC(=O)OC1C(O)C(C)OC(OC2C(OC(=O)C3CCC4C(C3)OC3(CC(OC(=O)/C=C/c5ccccc5)C(C)CO3)C43CO3)OC(C)C(O)C2OC(C)=O)C1O (configuration not stated)	5.3 ± 3.2%
COC1CC(O[C@H]2CC[C@]3(C=O)[C@H]4CC[C@]5(C)[C@@H](C6=CC(=O)OC6)CC[C@]5(O)[C@@H]4CC[C@]3(O)C2)OC(C)C1O (some centres not stated)	52.2 ± 16%
CC(=O)[O][Hg][c]1c(C)c(C)c(C)c(C)c1C	94.5 ± 28%
COc1cc2c(cc1O)N=CC1CCC(O)N1C2=O (configuration not stated)	93.8 ± 20%
COC1CC(OC2CCC3(C=O)C4CCC5(C)C(C6=CC(=O)OC6)CCC5(O)C4CCC3(O)C2)OC(C)C1OC1OC(COC2OC(CO)C(O)C(O)C2O)C(O)C(O)C1O (configuration not stated)	63.1 ± 13%
CC(C)(O)C=CC(=O)C(C)(O)C1C(O)CC2(C)C3CC=C4C(C=C(O)C(=O)C4(C)C)C3(C)C(=O)CC12C (configuration not stated)	28.1 ± 6.1%
[O-][Cl+3]([O-])([O-])[O-].c1ccc(-c2csc3c4ccccc4c4ccccc4[n+]23)cc1	45.5 ± 12%
